Measured values from PubChem BioAssay (NCATS).
Records with an inconclusive call do not appear. Calls of active or inactive are those of the source. The call rests on the fitted dose curve; in most records, active means well fitted cell-killing curve with a large enough effect; inconclusive means small, poorly fitted or top-dose-only effect, or effect the other way; inactive means no such curve, though single readings can be large or run the other way.

assay: Quantitative High-Throughput drug screen in 47 multiple myeloma cell lines against the NCATS MIPE library collection: KMS27_JCRB cell viability assay (AID 1918970); details: KMS27 myeloma cells, CellTiter-Glo ATP viability, 48 h; series mostly up to 45.8 µM; further: nearly all actives have a fitted effect of over 30% in size
Text: PI: Beverly A. Mock Ph.D.
Laboratory of Cancer Biology and Genetics,
Center for Cancer Research, National Cancer Institute,
National Institute of Health, Bethesda, Maryland
Drug resistance and disease progression are common in multiple myeloma (MM) patients, underscoring the need for new therapeutic combinations. […] We hypothesized that effective combinations would reduce MYC expression and enhance p16 activity. […] These preclinical data identify potentially useful drug combinations for evaluation in drug-resistant MM and reveal potential mechanisms of combined drug sensitivity.
Described herein is the primary MIPE qHTS used to cherrypick compounds. Validated compounds were then further tested for potential synergistic activiy.
[1] Peat TJ, Gaikwad SM, Dubois W, Gyabaah-Kessie N, Zhang S, Gorjifard S, Phyo Z, Andres M, Hughitt VK, Simpson RM, Miller MA, Girvin AT, Taylor A, Williams D, D'Antonio N, Zhang Y, Rajagopalan A, Flietner E, Wilson K, Zhang X, Shinn P, Klumpp-Thomas C, McKnight C, Itkin Z, Chen L, Kazandijian D, Zhang J, Michalowski AM, Simmons JK, Keats J, Thomas CJ, Mock BA. Drug combinations identified by high-throughput screening promote cell cycle transition and upregulate Smad pathways in myeloma. […] Epub 2023 Jun 24. PMID: 37356470; PMCID: PMC10408729.
SEQUENCE No. (e.g., 1, 2, 3, etc.); […] (e.g., Cells, Incubation, Reagent, etc.); VALUE and DESCRIPTION.
1; Cells; 5 uL; white, solid bottom 1536-well Greiner assay plate.
2; Compounds; 23 nL; Kalypsis pin tool (Wako USA) equipped with a 1536-well pin head to transfer to the assay plates.
3; Incubation; 48 hours; 37C incubation.
4; Reagent;5uL; CellTiter Glo (Promega).
5; Detector; 425V; Luminescence; Viewlux PerkinElmer.
NOTES (numbers refer to Sequence numbers above)
1. The cell-based screening methods employed in this study were like those previously published. Briefly, the corresponding myeloma cell lines were screened in 1,536-well plates with 500 cells, 5-uL per well for inhibition of cell viability (assessed by measuring ATP levels with CellTiterGlo).
2. NCATS MIPE 4.0 library of approved and investigational drugs were added using the Kalypsis pin tool. Wells treated with DMSO only for 100% viability and media only wells for 0% viability were used as controls.
3. The assay plates were covered and incubated for 48 hours in a 37C, 5% CO2 incubator with controlled humidity.
4. After 48 hours, CellTilter-GloTM luminescent substrate mix (Promega) reagent was added to the assay plate and plates we incubated for 5 min at room temperature.
5. Signal was measured as median relative luminescence units on a ViewLux (PerkinElmer) multiplate reader.
[1] Heske CM, Davis MI, Baumgart JT, Wilson K, Gormally MV, Chen L, Zhang X, Ceribelli M, Duveau DY, Guha R, Ferrer M, Arnaldez FI, Ji J, Tran HL, Zhang Y, Mendoza A, Helman LJ, Thomas CJ. Matrix Screen Identifies Synergistic Combination of PARP Inhibitors and Nicotinamide Phosphoribosyltransferase (NAMPT) Inhibitors in Ewing Sarcoma. Clin Cancer Res. 2017 Dec 1;23(23):7301-7311. doi: 10.1158/1078-0432.CCR-17-1121. Epub 2017 Sep 12. PMID: 28899971; PMCID: PMC6636827.
Potency means the concentration at half of the fitted maximal effect.

Compound | Potency
C[C@]1(CO)CN(c2cc(C(=O)Nc3ccc4c(c3)-c3c(c(C(N)=O)nn3-c3ccc(F)cc3)CC4)c(Cl)cn2)C[C@@]1(C)CO | 0.0053 µM (active)
O=C(c1ccc(Nc2nccc(-c3cc4ccccc4s3)n2)cc1)N1CCC(N2CCCC2)CC1 | 4.18 µM (active)
Cc1cc(N2CCOCC2)cc2[nH]c(-c3c(NC[C@@H](O)c4cccc(Cl)c4)cc[nH]c3=O)nc12 | 0.332 µM (active)
N#Cc1c(O)c2c(-c3ccc(-c4ccccc4O)cc3)csc2[nH]c1=O | inactive
O=C(Nc1cn[nH]c1-c1nc2ccc(CN3CCOCC3)cc2[nH]1)NC1CC1 | 3.32 µM (active)
CCn1cc(-c2ccnc3[nH]c(-c4cccc(CN(C)C)c4)cc23)c(-c2ccc(NC(=O)N(C)C)cc2)n1 | 7.43 µM (active)
CN1c2cc(O)c(N=NC(N)=O)cc2CC1S(=O)(=O)O (stereo not given) | inactive
OCc1ccc(-c2ccc(-c3ccc(CO)s3)o2)s1 | 0.0118 µM (active)
NC(=O)Nc1cc(-c2cccc(F)c2)sc1C(=O)N[C@H]1CCCNC1 | 0.59 µM (active)
O=C(NC1CCNCC1)c1[nH]ncc1NC(=O)c1c(Cl)cccc1Cl | 0.526 µM (active)
CNc1nccc(-c2cccnc2Oc2cc(C(=O)Nc3cccc(C(F)(F)F)c3)ccc2C)n1 | 7.43 µM (active)
CC(C)CC(=O)Nc1n[nH]c2c1CN(C(=O)C1CCN(C)CC1)C2(C)C | 1.18 µM (active)
Cc1cc(Nc2ncnc3ccc(-c4ccc(CNCCS(C)(=O)=O)o4)cc23)ccc1Oc1ccn2ncnc2c1 | 2.64 µM (active)
Cc1cnc(-c2cnc(NCCNc3ccc(C#N)cn3)nc2-c2ccc(Cl)cc2Cl)[nH]1 | inactive
COC(=O)[C@]12CCC(C)(C)C[C@@H]1[C@@H]1C(=O)C=C3[C@@]4(C)C=C(C#N)C(=O)C(C)(C)[C@@H]4CC[C@@]3(C)[C@]1(C)CC2 | 0.526 µM (active)
CCS(=O)(=O)c1cccc(-c2cc(C(=O)NC3CCN(C)CC3)c(C)c3[nH]c4ncc(C)cc4c23)c1 | 1.32 µM (active)
CN(C1CCc2c(c3ccccc3n2CC(=O)O)C1)S(=O)(=O)c1ccc(F)cc1 (stereo not given) | 1.18 µM (active)
CNC(=O)c1cc(Oc2ccc(NC(=O)Nc3cc(C(C)(C)C)nn3-c3ccc4ncccc4c3)c(F)c2)ccn1 | 23.5 µM (active)
Cc1cn2cc(C(=O)N(C)CCO)cc(N[C@@H]3CCOc4cccc(C)c43)c2n1 | inactive
O=C(Nc1ncc(-c2cc(C(F)F)nn2-c2c(Cl)cccc2Cl)s1)C1CC1 | 0.0833 µM (active)

Compound | Potency
CN(c1ncccc1CNc1nc(Nc2ccc3c(c2)CC(=O)N3)ncc1C(F)(F)F)S(C)(=O)=O | 2.64 µM (active)
Nc1ncnc2c1c(-c1cccc(OCc3ccccc3)c1)cn2C1CC(CN2CCCC2)C1 (stereo not given) | 18.7 µM (active)
COc1ccc(OC)c(-c2nnc3ccc(-c4ccc(OC)c(O[C@@H]5CCOC5)c4)nn23)c1 | 8.33 µM (active)
CC(C)Nc1cc(C(F)(F)F)cc2nc(NC(=O)c3cccnc3)nn12 | inactive
C=CC(=O)Nc1cccc(Oc2nc(Nc3ccc(N4CCN(C)CC4)cc3)ncc2Cl)c1 | 4.69 µM (active)
C[C@@H]1COC(Nc2ccc3ncnc(Nc4ccc(OCc5nccs5)c(Cl)c4)c3c2)=N1 | 9.35 µM (active)
CCNC(=O)Nc1ccc2ncc(Nc3ccc(C)cc3)nc2n1 | 0.526 µM (active)
CCc1c2c(nc3ccc(O)cc13)-c1cc3c(c(=O)n1C2)COC(=O)[C@]3(O)CC | 0.0059 µM (active)
CCN1CCN(CC(=O)Nc2ccc(-c3cccc4c(=O)cc(N5CCOCC5)oc34)c3sc4ccccc4c23)CC1 | 0.418 µM (active)
COc1ccc(F)c(F)c1C(=O)c1cnc(NC2CCN(S(C)(=O)=O)CC2)nc1N | 1.32 µM (active)
Cc1cc(CN2CCN(c3c(Br)cnc4nc(-c5ccc(N6CCN(C)CC6)cc5)[nH]c34)CC2)no1 | inactive
COc1c(N2C[C@@H]3CCCN[C@H]3C2)c(F)cc2c(=O)c(C(=O)O)cn(C3CC3)c12 | 18.7 µM (active)
O=c1[nH]c(=O)n(C2CCCO2)cc1F (stereo not given) | inactive
Cc1c(NC(=O)OC[C@@H]2COCCN2)cn2ncnc(Nc3ccc4c(cnn4Cc4cccc(F)c4)c3)c12 | 20.9 µM (active)
Fc1cc(-c2cccc3ncc(-c4cnn(C5CCNCC5)c4)nc23)cc(F)c1CN1CCOCC1 | 8.33 µM (active)
C=CC(=O)Nc1cccc(Oc2nc(Nc3ccc(N4CCN(C)CC4)cc3OC)ncc2Cl)c1 | 37.2 µM (active)
CC(C)c1ccc(Cn2ccc3c4c(N)nc(NC5CC5)nc4ccc32)cc1 | 0.372 µM (active)
O=C(NCCCNc1nc(Nc2cccc(NC(=O)N3CCCC3)c2)ncc1I)c1cccs1 | inactive
COc1cc2ncnc(Nc3ccc(F)c(Cl)c3)c2cc1NC(=O)C=CCN1CCCCC1 | 4.18 µM (active)
COc1cc(C(C)C)c2c(c1)S(=O)(=O)N(COc1cc(=O)n3cccc(OCCN4CCCCC4)c3n1)C2=O | 18.7 µM (active)
